Measurements as given in the supplement of paper PMC10849652.
The full data set covers some 7,900 targets. This sample favours those with a hit. About 0.6% of all pairs of compound and target were hits. A number with no mark means an inactive call.

Key:
Test in all cases: log2 fold change, soluble protein after heating vs DMSO (PISA); higher = thermal stabilisation; K562 cells, 10 uM, 30 min; active = over 0.2 and 3.5 SD of the protein, either way, in both replicates (recomputed)
[1] = compound: COC1=CC=C(C=C1)CN2C=CC3=C2C=C(C=C3)C(=O)NO
In short: (§1)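 K562 cells at 2×10^6 cells/mL were exposed to 10 μM compound for 30 min, then aliquots were heated for 3 min across 48°C-58°C, pooled, and extracted in PBS containing 0.5% NP-40 at 4°C. The supernatant after 21,000xg for 90 min was taken as soluble protein and measured by TMTpro 16plex LC-MS/MS with channel sums equalised. Thermal stability is reported relative to control samples, with values from duplicates. Fold changes are given on a log2 scale.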

filanesib = compound: CON(C)C(=O)N1N=C(c2cc(F)ccc2F)S[C@@]1(CCCN)c1ccccc1 [filanesib]
In short: as §1

zotarolimus = compound: CO[C@H]1C[C@@H]2CC[C@@H](C)[C@@](O)(O2)C(=O)C(=O)N2CCCC[C@H]2C(=O)O[C@H]([C@H](C)C[C@@H]2CC[C@H](n3cnnn3)[C@H](OC)C2)CC(=O)[C@H](C)/C=C(\C)[C@@H](O)[C@@H](OC)C(=O)[C@H](C)C[C@H](C)/C=C/C=C/C=C/1C [zotarolimus]
In short: as §1

idasanutlin = compound: COc1cc(C(=O)O)ccc1NC(=O)[C@@H]1N[C@@H](CC(C)(C)C)[C@](C#N)(c2ccc(Cl)cc2F)[C@H]1c1cccc(Cl)c1F [idasanutlin]
In short: as §1

alisertib = compound: COc1cc(Nc2ncc3c(n2)-c2ccc(Cl)cc2C(c2c(F)cccc2OC)=NC3)ccc1C(=O)O [alisertib]
In short: as §1

[2] = compound: COc1cc2nc(-c3cc(F)ccc3O)nc(N[C@@H]3CNC[C@H]3C(C)(C)O)c2cc1OC
In short: as §1

gefitinib = compound: COc1cc2ncnc(Nc3ccc(F)c(Cl)c3)c2cc1OCCCN1CCOCC1 [gefitinib]
In short: as §1

[3] = compound: COc1cccc2cc(-c3nc([C@H]4CC[C@H](C(=O)O)CC4)n4ncnc(N)c34)[nH]c12
In short: as §1

lapatinib = compound: CS(=O)(=O)CCNCc1ccc(-c2ccc3ncnc(Nc4ccc(OCc5cccc(F)c5)c(Cl)c4)c3c2)o1 [lapatinib]
In short: as §1

pictilisib = compound: CS(=O)(=O)N1CCN(Cc2cc3nc(-c4cccc5[nH]ncc45)nc(N4CCOCC4)c3s2)CC1 [pictilisib]
In short: as §1

UniProt A6NHX0, sequence (A6NHX0 whole entry, looked up): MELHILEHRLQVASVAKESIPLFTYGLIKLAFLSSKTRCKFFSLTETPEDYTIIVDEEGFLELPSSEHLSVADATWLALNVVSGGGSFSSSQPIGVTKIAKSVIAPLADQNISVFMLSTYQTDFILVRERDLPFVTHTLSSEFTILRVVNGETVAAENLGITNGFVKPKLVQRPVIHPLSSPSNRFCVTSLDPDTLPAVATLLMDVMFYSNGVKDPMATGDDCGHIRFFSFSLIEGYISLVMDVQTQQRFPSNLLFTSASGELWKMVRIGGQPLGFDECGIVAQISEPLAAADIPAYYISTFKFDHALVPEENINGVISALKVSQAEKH
UniProt Q96SZ6, sequence (Q96SZ6 whole entry, looked up): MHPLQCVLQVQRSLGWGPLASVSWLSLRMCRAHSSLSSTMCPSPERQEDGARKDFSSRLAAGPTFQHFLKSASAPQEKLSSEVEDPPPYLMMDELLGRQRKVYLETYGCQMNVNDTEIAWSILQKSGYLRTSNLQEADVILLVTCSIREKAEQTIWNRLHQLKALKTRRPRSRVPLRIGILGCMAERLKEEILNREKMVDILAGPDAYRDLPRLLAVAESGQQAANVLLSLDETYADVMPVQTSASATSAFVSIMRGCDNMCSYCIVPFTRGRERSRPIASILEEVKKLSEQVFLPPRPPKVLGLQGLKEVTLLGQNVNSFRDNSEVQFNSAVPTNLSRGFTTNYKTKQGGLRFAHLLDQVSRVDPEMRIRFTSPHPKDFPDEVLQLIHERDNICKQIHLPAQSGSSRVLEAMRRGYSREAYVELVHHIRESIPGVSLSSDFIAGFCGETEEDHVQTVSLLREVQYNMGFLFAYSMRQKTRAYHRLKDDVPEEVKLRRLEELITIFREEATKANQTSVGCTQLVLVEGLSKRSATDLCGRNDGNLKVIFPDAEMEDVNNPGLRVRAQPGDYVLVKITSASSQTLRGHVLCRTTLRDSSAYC
UniProt O00748, sequence (O00748 whole entry, looked up): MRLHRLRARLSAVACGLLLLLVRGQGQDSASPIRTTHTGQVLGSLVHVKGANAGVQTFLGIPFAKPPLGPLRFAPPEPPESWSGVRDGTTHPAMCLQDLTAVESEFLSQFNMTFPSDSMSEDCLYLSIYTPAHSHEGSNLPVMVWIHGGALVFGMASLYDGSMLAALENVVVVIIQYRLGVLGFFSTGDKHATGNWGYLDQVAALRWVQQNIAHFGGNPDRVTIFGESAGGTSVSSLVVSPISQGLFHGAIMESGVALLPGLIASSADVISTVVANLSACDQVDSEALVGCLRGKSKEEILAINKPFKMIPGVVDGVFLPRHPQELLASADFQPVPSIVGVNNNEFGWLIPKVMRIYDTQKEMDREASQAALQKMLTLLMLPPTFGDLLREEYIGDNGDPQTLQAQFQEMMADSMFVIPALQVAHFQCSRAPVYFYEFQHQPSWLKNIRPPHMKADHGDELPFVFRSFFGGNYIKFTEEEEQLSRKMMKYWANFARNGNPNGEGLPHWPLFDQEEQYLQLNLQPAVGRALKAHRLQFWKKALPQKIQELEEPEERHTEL
UniProt P51946, sequence (P51946 whole entry, looked up): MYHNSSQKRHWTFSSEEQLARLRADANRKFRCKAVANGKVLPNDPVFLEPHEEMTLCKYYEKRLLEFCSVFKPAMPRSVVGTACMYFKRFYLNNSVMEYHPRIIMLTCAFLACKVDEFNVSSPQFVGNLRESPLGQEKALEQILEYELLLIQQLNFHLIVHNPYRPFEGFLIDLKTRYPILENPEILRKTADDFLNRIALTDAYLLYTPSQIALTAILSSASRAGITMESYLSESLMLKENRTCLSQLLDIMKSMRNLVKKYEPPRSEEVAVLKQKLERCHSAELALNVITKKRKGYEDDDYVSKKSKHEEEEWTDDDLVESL
UniProt Q86X83, sequence (Q86X83 whole entry, looked up): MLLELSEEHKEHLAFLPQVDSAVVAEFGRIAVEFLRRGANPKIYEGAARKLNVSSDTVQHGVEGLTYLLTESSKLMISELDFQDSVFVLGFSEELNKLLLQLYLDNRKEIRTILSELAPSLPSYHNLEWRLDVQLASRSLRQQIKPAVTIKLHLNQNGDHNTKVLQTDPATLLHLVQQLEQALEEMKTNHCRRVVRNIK
UniProt P68400, sequence (P68400 whole entry, looked up): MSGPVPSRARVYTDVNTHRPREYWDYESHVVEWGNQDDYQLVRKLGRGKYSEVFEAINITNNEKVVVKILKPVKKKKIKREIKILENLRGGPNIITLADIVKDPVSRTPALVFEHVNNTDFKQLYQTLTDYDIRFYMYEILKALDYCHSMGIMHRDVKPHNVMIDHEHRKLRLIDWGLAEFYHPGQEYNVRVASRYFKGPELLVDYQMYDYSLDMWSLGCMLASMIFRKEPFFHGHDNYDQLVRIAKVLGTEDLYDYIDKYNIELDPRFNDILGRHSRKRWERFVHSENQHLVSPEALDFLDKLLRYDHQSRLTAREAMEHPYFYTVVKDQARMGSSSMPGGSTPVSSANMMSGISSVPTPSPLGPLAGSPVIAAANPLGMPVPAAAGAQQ
UniProt P14635, sequence (P14635 whole entry, looked up): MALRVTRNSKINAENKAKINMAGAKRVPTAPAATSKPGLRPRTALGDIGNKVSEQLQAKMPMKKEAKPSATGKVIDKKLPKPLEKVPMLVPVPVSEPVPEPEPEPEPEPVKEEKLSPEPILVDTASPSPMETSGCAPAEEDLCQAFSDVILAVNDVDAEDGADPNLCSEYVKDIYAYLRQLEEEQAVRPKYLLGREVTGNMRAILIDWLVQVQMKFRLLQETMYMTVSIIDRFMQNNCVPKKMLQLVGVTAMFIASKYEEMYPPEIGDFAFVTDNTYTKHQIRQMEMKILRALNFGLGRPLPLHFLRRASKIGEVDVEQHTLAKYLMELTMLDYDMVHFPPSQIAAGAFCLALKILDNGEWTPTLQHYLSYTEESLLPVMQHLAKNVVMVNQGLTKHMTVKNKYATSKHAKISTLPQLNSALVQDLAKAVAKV
UniProt P46527, sequence (P46527 whole entry, looked up): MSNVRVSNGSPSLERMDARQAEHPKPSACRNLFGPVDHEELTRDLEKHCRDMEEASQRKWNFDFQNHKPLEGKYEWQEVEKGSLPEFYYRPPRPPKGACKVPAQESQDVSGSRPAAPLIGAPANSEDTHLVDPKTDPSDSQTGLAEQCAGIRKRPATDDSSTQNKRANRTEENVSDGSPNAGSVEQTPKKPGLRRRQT
UniProt Q8N163, sequence (Q8N163 whole entry, looked up): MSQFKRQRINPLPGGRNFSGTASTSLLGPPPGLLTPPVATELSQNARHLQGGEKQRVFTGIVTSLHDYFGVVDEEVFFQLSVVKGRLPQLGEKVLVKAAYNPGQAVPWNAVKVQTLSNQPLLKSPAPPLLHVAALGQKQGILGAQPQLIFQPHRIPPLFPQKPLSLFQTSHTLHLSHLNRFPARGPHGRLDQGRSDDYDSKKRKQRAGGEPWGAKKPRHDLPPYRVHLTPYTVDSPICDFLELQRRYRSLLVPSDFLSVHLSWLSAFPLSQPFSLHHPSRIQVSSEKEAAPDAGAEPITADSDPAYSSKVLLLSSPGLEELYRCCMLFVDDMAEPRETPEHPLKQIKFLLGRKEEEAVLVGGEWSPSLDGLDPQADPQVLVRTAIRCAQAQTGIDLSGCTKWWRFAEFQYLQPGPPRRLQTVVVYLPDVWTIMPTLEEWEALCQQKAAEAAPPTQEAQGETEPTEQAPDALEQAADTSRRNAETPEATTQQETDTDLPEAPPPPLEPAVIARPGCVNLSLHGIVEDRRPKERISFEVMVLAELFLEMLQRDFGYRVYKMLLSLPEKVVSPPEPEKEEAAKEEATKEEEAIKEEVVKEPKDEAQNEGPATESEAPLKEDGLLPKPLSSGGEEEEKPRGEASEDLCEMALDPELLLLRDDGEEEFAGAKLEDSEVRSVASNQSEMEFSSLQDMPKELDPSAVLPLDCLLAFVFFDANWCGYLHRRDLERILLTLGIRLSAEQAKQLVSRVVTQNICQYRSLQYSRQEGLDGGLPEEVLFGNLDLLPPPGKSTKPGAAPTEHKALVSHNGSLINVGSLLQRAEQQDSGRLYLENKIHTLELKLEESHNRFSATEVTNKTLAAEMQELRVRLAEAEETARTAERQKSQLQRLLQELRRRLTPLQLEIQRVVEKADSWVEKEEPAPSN
UniProt Q99439, sequence (Q99439 whole entry, looked up): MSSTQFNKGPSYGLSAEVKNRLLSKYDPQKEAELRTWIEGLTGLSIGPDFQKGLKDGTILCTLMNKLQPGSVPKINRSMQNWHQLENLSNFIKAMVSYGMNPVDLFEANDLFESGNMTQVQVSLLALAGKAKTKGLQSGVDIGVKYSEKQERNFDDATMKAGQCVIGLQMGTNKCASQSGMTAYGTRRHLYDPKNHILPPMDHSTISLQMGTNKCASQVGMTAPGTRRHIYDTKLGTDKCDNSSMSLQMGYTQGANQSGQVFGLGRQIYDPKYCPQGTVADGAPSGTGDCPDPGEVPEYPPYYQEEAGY
UniProt Q96KP4, sequence (Q96KP4 whole entry, looked up): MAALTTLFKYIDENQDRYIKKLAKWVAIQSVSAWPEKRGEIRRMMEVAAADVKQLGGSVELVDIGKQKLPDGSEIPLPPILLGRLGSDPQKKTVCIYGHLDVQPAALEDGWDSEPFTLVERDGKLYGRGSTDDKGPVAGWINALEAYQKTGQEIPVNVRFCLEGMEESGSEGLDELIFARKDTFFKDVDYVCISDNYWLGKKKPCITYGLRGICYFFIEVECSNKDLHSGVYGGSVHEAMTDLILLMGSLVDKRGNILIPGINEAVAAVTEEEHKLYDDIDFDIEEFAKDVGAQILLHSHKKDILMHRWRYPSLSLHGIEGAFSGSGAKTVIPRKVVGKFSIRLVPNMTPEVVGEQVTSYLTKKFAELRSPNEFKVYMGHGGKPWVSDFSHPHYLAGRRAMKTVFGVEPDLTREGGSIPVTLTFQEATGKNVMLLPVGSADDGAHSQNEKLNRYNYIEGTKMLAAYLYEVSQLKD
UniProt Q8N1A6, sequence (Q8N1A6 whole entry, looked up): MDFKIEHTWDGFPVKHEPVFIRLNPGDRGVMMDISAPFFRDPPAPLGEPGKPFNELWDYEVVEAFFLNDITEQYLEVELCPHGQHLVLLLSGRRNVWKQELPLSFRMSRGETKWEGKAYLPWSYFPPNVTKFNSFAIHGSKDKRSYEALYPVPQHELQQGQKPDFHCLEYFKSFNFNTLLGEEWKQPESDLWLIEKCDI

Target | log2 fold change [1] | log2 fold change (filanesib) | log2 fold change (zotarolimus) | log2 fold change (idasanutlin) | log2 fold change (alisertib) | log2 fold change [2] | log2 fold change (gefitinib) | log2 fold change [3] | log2 fold change (lapatinib) | log2 fold change (pictilisib)
CLUH, A0A494C0R8 | 0.131 | 0.168 | -0.065 | 0.027 | 0.007 | -0.024 | 0.078 | -0.227 | -0.011 | 
CLPTM1L (UniProt Q96KA5) | -0.053 | -0.114 | -0.095 | -0.141 | -0.032 | -0.08 | -0.007 | 0.065 | -0.02 | 
CDK6 (UniProt Q00534) | -0.012 | 0.037 | 0.021 | -0.06 | -0.051 | 0.036 | 0 | -0.012 | -0.019 | 0.015
CLCN7 (UniProt P51798) | 0.112 | -0.294 (active) | 0.008 | -0.006 | -0.084 | -0.077 | -0.144 | 0.023 | -0.011 | 
CDKN1B (UniProt P46527) | 0.085 | -0.02 | -0.007 | -0.033 | 0.068 | 0.104 | 0.124 | -0.076 | -0.03 | -0.02
CHKA (UniProt P35790) | -0.021 | 0.02 | -0.148 | -0.009 | -0.032 | 0.065 | -0.016 | 0.004 | -0.013 | 0.041
CCNH (UniProt P51946) | 0.043 | 0.005 | -0.044 | 0.018 | -0.011 | 0.026 | -0.03 | -0.002 | 0.023 | 0.007
CASTOR2 (UniProt A6NHX0) | 0.04 | -0.042 | -0.038 | 0.027 | -0.08 | 0.194 | -0.053 | 0.063 | -0.108 | -0.042
COQ9 (UniProt O75208) | 0.02 | -0.113 | -0.017 | 0.166 | -0.038 | -0.013 | 0.025 | 0.045 | 0.043 | -0.041
CAMKK2 (UniProt Q96RR4) | -0.063 | 0.085 | -0.077 | -0.091 | -0.377 | 0.12 | 0.019 | 0.015 | 0.025 | 0.035
CAVIN1 (UniProt Q6NZI2) | -0.012 | 0.109 | 0 | 0.15 | -0.098 | -0.107 | -0.1 | -0.159 | 0.089 | -0.094
CDK9 isoform 2 (UniProt P50750) | -0.103 | 0.154 | 0.015 | 0.114 | -0.093 | -0.182 | -0.031 | -0.067 | -0.055 | 0.014
COMMD2 (UniProt Q86X83) | -0.039 | 0.058 | 0.124 | -0.058 | -0.126 | 0.076 | 0.018 | 0.001 | 0.02 | 0.007
C4orf33 (UniProt Q8N1A6) | -0.055 | 0.072 | -0.009 | -0.054 | -0.17 | -0.026 | 0.029 | 0.061 | 0 | 0.049
CSNK2A1 (UniProt P68400) | -0.025 | 0.03 | -0.015 | -0.009 | -0.073 | -0.167 | -0.023 | 0.066 | 0.032 | 0.102
CNDP2 (UniProt Q96KP4) | -0.171 | -0.145 | 0.041 | -0.024 | -0.049 | -0.001 | -0.008 | 0.027 | 0.017 | 0.021
CNN2 (UniProt Q99439) | -0.008 | -0.058 | -0.002 | -0.029 | -0.007 | 0.021 | 0.012 | -0.065 | -0.041 | -0.054
CES2 isoform 4 (UniProt O00748) | -0.099 | 0.055 | 0.078 | 0.053 | 0.023 | -0.044 | 0.03 | -0.145 | 0.161 | 0.103
CPSF6 isoform 2 (UniProt Q16630) | -0.03 | 0.036 | 0.016 | 0.034 | -0.046 | 0.063 | 0.023 | 0.025 | -0.016 | 0.055
CDK1 (UniProt P06493) | 0.04 | 0.024 | 0.007 | 0.02 | -0.083 | -0.036 | 0.009 | 0.017 | 0.008 | -0.002
CCNB1 (UniProt P14635) | -0.006 | -0.035 | -0.009 | 0.003 | -0.061 | 0.015 | -0.009 | 0.017 | -0.044 | 0.002
CCAR2 isoform 2 (UniProt Q8N163) | -0.038 | 0.024 | 0.063 | -0.065 | -0.072 | -0.187 | -0.03 | -0.042 | 0.04 | -0.034
CA1 (UniProt P00915) | -0.022 | -0.002 | -0.006 | -0.044 | -0.032 | -0.026 | 0.022 | 0.018 | -0.045 | 0.072
CRLF3 (UniProt Q8IUI8) | -0.006 | -0.049 | 0.016 | 0.039 | 0.005 | -0.05 | 0.018 | 0.014 | 0.035 | 0.051
CIT isoform 4 (UniProt O14578) | -0.099 | 0.055 | -0.003 | 0.027 | -0.036 | -0.228 (active) | -0.12 | -0.06 | 0.031 | -0.044
CDK5RAP1 (UniProt Q96SZ6) | -0.395 (active) | -0.049 | 0.066 | -0.076 | -0.057 | 0.131 | -0.074 | 0.055 | -0.034 | 0.075
CDC42EP1 (UniProt Q00587) | -0.139 | -0.07 | 0.014 | 0 | 0 | -0.492 (active) | 0.087 | -0.057 | -0.015 | -0.143
CNOT1 (UniProt A5YKK6) | 0.002 | -0.019 | 0.02 | -0.032 | -0.022 | 0.053 | -0.021 | -0.031 | 0.02 | -0.046
C16orf58 (UniProt Q96GQ5) | -0.059 | -0.148 | -0.043 | -0.053 | -0.009 | -0.009 | 0.044 | 0.037 | 0.004 | 0.015
CSTF2 (UniProt P33240) | -0.052 | 0.005 | -0.009 | 0.013 | -0.016 | -0.005 | -0.07 | 0.023 | 0.021 | 0.069
